Sampled rows, rich in hits. Any-hit rate of the full collection: about 4.7%.
DRD3 antagonist: antagonists of human D3 dopamine receptor; P35462; D3R cells, DiscoveRx beta-arrestin luminescence, antagonist mode; hits give low values; max response, negative = inhibition, %; actives 2.5% (n = 360,000); AID 652054; in the data active means max response below about -50%; inconclusive means no clear call, values can overlap the other calls; further: on the % scale 0 is the no-effect control and ±100 the full control effect
Target sequence (P35462 whole entry, looked up): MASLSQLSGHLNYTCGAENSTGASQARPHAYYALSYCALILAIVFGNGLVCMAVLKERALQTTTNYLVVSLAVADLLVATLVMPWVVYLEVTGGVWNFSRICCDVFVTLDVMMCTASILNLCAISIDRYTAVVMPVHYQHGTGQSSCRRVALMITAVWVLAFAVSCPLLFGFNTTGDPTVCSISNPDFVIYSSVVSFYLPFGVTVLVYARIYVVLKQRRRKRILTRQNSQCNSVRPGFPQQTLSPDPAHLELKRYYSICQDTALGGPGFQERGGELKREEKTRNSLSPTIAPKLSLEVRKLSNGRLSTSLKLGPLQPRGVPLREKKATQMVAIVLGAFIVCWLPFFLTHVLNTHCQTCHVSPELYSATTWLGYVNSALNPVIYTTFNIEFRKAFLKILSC
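Cells expressing the human receptor were seeded at 1500 cells/well, incubated overnight at 37 degrees C in 5% CO2, then exposed to library compounds with dopamine controls for 90 minutes at 37 degrees C before luminescent detection.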
D3 ag: agonists of human D3 dopamine receptor. P35462. D3R DiscoveRx beta-arrestin cells, luminescence, 90 min. max activation, %. actives 0.58% (n = 410,000). AID 652048; in the data active means max activation above about 30%; further: 0% is about no effect
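Cells at 1500/well, incubated overnight, then treated with pinned compounds (dopamine as control) for 90 min at 37 degrees C. DiscoveRx reagent added for 30 - 60 minutes at room temperature; luminescence read.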
HepG2 viability: HepG2 cytotoxicity, counter-screen for TGF-b inhibitors; HepG2 CAGA-GFP viability, ATP luminescence, 18 h; Potency, µM (doses to about 46.1 µM), for inactives: top-dose activity change, negative = cytotoxicity, usual class: cytotoxic; actives 0.76% (n = 410,000); AID 588856; further: potency means the concentration at half of the fitted maximal effect
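CellTiter-Glo luminescence gave cytotoxicity after 18 hours at 37 degrees C. The cells were HepG2 CAGA-GFP in 1% FBS DMEM, stimulated with 500 pg/mL TGF-beta after compound addition. %Activity was normalised to no-cell wells (complete cell-killing) and DMSO (no toxicity), and curves were fitted and classified.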
ATXN2 expr inh: ATXN2 expression inhibition; HEK-293 ATXN2-luciferase reporter, luminescence, 24 h; Potency, µM (doses to about 57 µM), for inactives: at the top dose activity change, negative = inhibition, actives largely listed as inhibitors; actives 0.72% (n = 360,000); further: potency means the concentration at half of the fitted maximal effect; on the % scale 0 is the no-effect control and ±100 the full control effect; nearly all actives have a fitted effect of over 55% in size
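qHTS (up to 57 uM final) was run with 24 h compound exposure of reporter cells at 37 °C. Each well was multiplexed: SteadyGlo luminescence measured ATXN2-luciferase expression after a fluorogenic Gly-Phe-AFC viability readout (25 uM final).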
TGFb inhibitor: TGF-b pathway inhibition; HepG2 CAGA-GFP TGF-b/SMAD3 reporter, GFP fluorescence, 18 h; TGF-beta stimulated, 500 pg/mL final; Potency, µM (highest dose often 46.1 µM), without a hit: at the top dose activity, negative = inhibition, actives largely listed as inhibitors; actives 1.2% (n = 410,000); further: potency means the concentration at half of the fitted maximal effect; on the % scale 0 is the no-effect control and ±100 the full control effect; nearly all actives have a fitted effect of over 65% in size
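HEPG2 CAGA-GFP cells (1000/well, DMEM with 1% FBS) were pre-incubated 2 h at 37 degrees C, given compound by pin tool, then stimulated with TGF-beta at 500 pg/mL final for 18 h before per-cell GFP fluorescence imaging.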
ATXN viability: cell viability loss in ATXN counter-screen; S2 cells (HEK-293 line with an ATXN2-luciferase reporter) viability, CellTiter-Fluor protease fluorescence, 24 h; Potency, µM (top dose mostly 56.7 µM), usual class: cytotoxic; actives 0.49% (n = 400,000); AID 651635; further: potency means the concentration at half of the fitted maximal effect; nearly all actives have a fitted effect of over 40% in size
The depositor's hits bear a star; i = inactive; ? = inconclusive; . = no result shown. Unless noted, the call rests on the fitted dose curve; in most records, active means well fitted curve in the direction sought with a large enough effect; inconclusive means small, poorly fitted or top-dose-only effect, or another doubt; inactive means no such curve, though single readings can be large; an effect the other way counts as inactive or inconclusive.

SMILES	DRD3 antagonist	D3 ag	HepG2 viability	ATXN2 expr inh	TGFb inhibitor	ATXN viability
O=C1N/C(=N/N=C/c2ccc(O)cc2)SC1Cc1ccccc1 (stereo unspecified)	-17	-12	-6%	7%	-5%	i
COCCn1c(C)cc(C(=O)CSc2nc(C)nc3sc4c(c23)CCC4)c1C	40	54*	-11%	-17%	-13%	i
COc1ccccc1N1CCN(C(=O)CCc2c[nH]c3ccccc23)CC1	-6	-2	-19%	-28%	-8%	i
Cc1cc2c(OCC(O)CNC3CCCCC3)cccc2[nH]1 (stereo unspecified)	-59*	-29	-14%	-17%	6%	i
O=C1/C(=C/c2ccccn2)COc2ccccc21	9	-5	-17%	14%	-6%	i
CCC[C@H]1COCCS(=O)(=O)N1Cc1cccc(F)c1	.	.	-18%	.	-6%	.
COc1ccc(/C=C/c2nnc(NC(=O)COc3ccc(Cl)cc3)s2)cc1	.	.	0%	.	3%	.
CC(CCc1ccccc1)NC(=O)COC(=O)c1ccc(S(C)(=O)=O)c([N+](=O)[O-])c1 (stereo unspecified)	-78*	-18	-96%	?	?	?
Cc1cc(Oc2ccccc2)nc(NCc2ccccc2)n1	-8	2	3%	-2%	7%	?
OCC1(Cc2ccccc2)CCN(Cc2cnc(-c3cccc4ccccc34)nc2)CC1	8	-10	-18%	-2%	-9%	i
O=C(NC1CCNCC1)c1[nH]ncc1NC(=O)c1c(Cl)cccc1Cl	.	.	.	0.39µM*	.	.
CCCNC(=O)COC(=O)c1ccccc1C(=O)c1ccc(Cl)c([N+](=O)[O-])c1	-101*	-21	-28%	?	?	?
CC1=CC(C)[C@H](/C=N/n2c(=O)[nH]c3c([nH]c4ccc(Br)cc43)c2=O)C(C)C1 (stereo partly specified)	-67*	4	9%	?	-11%	?
Cc1ccc(-n2nnc3c(=O)n(CC(=O)N4CCOCC4)cnc32)cc1	-53*	-8	3%	-30%	15%	.
Cc1ccc(CNc2nc(CN3CCN(C=O)CC3)nc3ccccc23)o1	.	.	.	.	.	i
Cc1ccc(N2CCN(S(=O)(=O)c3ccc(F)c(C)c3)CC2)c(C)c1	-51*	-3	-20%	-18%	-13%	i
O=c1[nH][nH]c(C(F)(F)F)c1C=NCc1ccc(Cl)cc1	-84*	-3	-18%	-9%	-5%	i
CCN(CC)c1ccc(/C=C/c2c(C)cnc3ccccc23)cc1	.	.	-63%	.	?	.
C=C1C(=O)[C@]23C[C@H]1CCC2[C@]1(C)CCC[C@@](C)(C(=O)O)C1C[C@@H]3O (stereo partly specified)	-89*	-13	-87%	3.5µM*	2.5µM*	7.1µM*
CCc1ccc(NCc2cc3ccc(OC)cc3n(CC(=O)Nc3c(C)cc(C)cc3C)c2=O)cc1	.	4	-13%	8%	5%	i
Cc1cccc(C)c1NC(=O)Nc1nnc([C@H]2C[C@H](O)[C@@H](CO)O2)s1	1	10	0%	-2%	8%	?
COc1ccc(CN2CCC(n3cc(C(=O)N4CCCC4)nn3)CC2)c(OC)c1C	.	.	.	.	.	i
CC1=C(C(=O)N(C(C)C)C(C)C)CC(CC(=O)NCc2cccs2)C(=O)N1Cc1ccc(C(C)(C)C)cc1 (stereo unspecified)	-11	-7	16µM*	?	?	?
Cc1nn(-c2ccc(N3CCCC3)nn2)c(C)c1CCC(=O)NCc1ccc(OC(C)C)cc1	.	2	-5%	.	-11%	.
Cc1ccc(C2(C)NC(=O)N(CC(=O)NC(=O)NC(C)(C)C)C2=O)cc1 (stereo unspecified)	10	33*	11%	-4%	20%	i

Screening results (PubChem)
